HT1080 IDH1KD tx – kills HT-1080 cells with IDH1 knockdown. HT-1080 IDH1 knockdown viability, ATP luminescence, 48 h. Potency, µM (series often up to 46.1 µM), inactives show at the highest dose activity, negative = toxicity, hits mostly cytotoxic. 360,000 tested, 2% active. AID 686971;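 note: potency is the fitted concentration of half-maximal effect; 0% = DMSO wells and -100% = cell-free medium wells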
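Assay cells: HT-1080 with IDH1 knockdown, 750 per well, RPMI/5% FBS. Exposure: 48 h at 37 °C following 2 h pre-incubation. Read: CellTiter-Glo luminescence; fitted concentration-response, curve class assigned.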
DT40 TDP1 no CPT – qHTS for Inhibitors of human tyrosyl-DNA phosphodiesterase 1 (TDP1): qHTS in cells in absence of CPT. DT40 Tdp1-/- hTDP1 cells, no CPT, ATP luminescence, 48 h. Potency, µM (doses to about 46.2 µM), for inactives: top-dose activity change, negative = growth inhibition, usual class: inhibitors. 420,000 tested, 15% active; note: potency is the fitted concentration of half-maximal effect; nearly all actives have a fitted effect of over 55% in size
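Compound effects on proliferation are scored in DT40 Tdp1-/-;hTDP1 cells in the absence of CPT. ATP levels (CellTiter-Glo luminescence) are recorded after a ≥48 hr, 37 °C incubation.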
IL-1B inflam inh – inhibitors of inflammasome signaling (IL-1 beta secretion). THP-1 LPS/ATP IL-1B secretion, AlphaLISA, 16 h; stronger effect = lower value. activity change, % at 57.5 µM. 360,000 tested, 4.7% active. AID 743279; in the data active = activity change below about -50%; inconclusive = mostly about -30% to -49%
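Secreted IL-1B measured by AlphaLISA bead assay after 16 h compound exposure of THP-1 cells; compounds (final up to 57.5 uM) added 1 h before LPS (250 ng/mL) and ATP (1.25 mM) stimulation; lower signal means less secretion.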
HT1080NT lethal – kills 2HG-producing HT-1080-NT fibrosarcoma cells. 360,000 tested, 1.6% active. HT-1080-NT fibrosarcoma viability, CellTiter-Glo ATP luminescence, 48 h. Potency, µM (top dose mostly 46.1 µM), without a hit: at the top dose activity, negative = less viability, usual class: cytotoxic;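 note: NT is the 2HG producing partner of a matched IDH1 knockdown line; potency is the fitted concentration of half-maximal effect; 0% = DMSO-treated cells and -100% = media-only wells without cells; nearly all actives have a fitted effect of over 55% in size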
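750 cells/well, RPMI + 5% FBS; 2 h settle, compound pin-transfer, 48 h at 37 degrees C. CellTiter-Glo 10 min RT, luminescence. Normalized to DMSO and media-only wells.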
TDP1 cell CPT – growth inhibition of DT40 Tdp1-/-;hTDP1 cells with camptothecin (screen for TDP1 inhibitors). chicken DT40 Tdp1-/-;hTDP1 cells + 20 nM CPT, ATP luminescence, 48 h. Potency, µM (highest dose often 46.2 µM), inactives show at the top dose activity change, negative = growth inhibition, most hits filed as inhibitors. 420,000 tested, 12% active. AID 686979; note: potency is the fitted concentration of half-maximal effect; nearly all actives have a fitted effect of over 55% in size
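Cell growth measured by CellTiter-Glo luminescence after a minimum 48 h, 37 C compound exposure with 20 nM CPT in Tdp1-knockout DT40 cells stably expressing hTDP1, seeded 400/well; qHTS titration format.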
* hit, by the source's call; i = inactive; ? = inconclusive; nt = no result shown; [ ] = remark or other dose. Only some compounds are listed: those with a hit (about 19% of all), similar ones and a draw of the others. Unless noted, calls come from the whole dose curve; as a rule, active = well fitted curve in the direction sought with a large enough effect; inconclusive = small, poorly fitted or top-dose-only effect, or another doubt; inactive = no such curve, though single readings can be large; an effect the other way counts as inactive or inconclusive. Unless noted, % is set by controls: 0 for no effect and ±100 for the full control effect.

SMILES	HT1080 IDH1KD tx	DT40 TDP1 no CPT	IL-1B inflam inh	HT1080NT lethal	TDP1 cell CPT
COc1ccc(OC)c(S(=O)(=O)N2CCC(C(=O)NCc3ccncc3)CC2)c1	4%	3%	7	-3%	19%
CCN(C(=O)c1cc2c(s1)-c1ccccc1S(=O)(=O)C2)c1cc(OC)ccc1OC	-7%	?	-2	0%	-29%
COc1ccc(CN2CCC[C@]3(N[C@H](c4ccc(C(F)(F)F)cc4)[C@@H]4C(=O)N(Cc5ccccc5)C(=O)[C@@H]43)C2=O)cc1	-23%	?	-16	-15%	?
Cc1ccc(CNc2ccc3c(c2)ncn3C(C)C)cc1	4%	13µM*	?	2%	12µM*
COc1cccc(C(=O)c2c[nH]c(C(=O)NCc3cccnc3)c2)c1	?	-25%	-26	-18%	-15%
CC(Oc1ccc(F)cc1)C(=O)Nc1ccc(N2CCOCC2)cc1N1CCOCC1 (configuration not stated)	4%	?	-7	-2%	-26%
O=C(Nc1c2c(nn1-c1ccccc1)CS(=O)C2)c1ccc2c(c1)OCO2 (configuration not stated)	2%	3%	i	0%	3%
CCO[C@H]1OC(C(=O)N2CCN(Cc3ccc4c(c3)OCO4)CC2)=C[C@@H](C2CCCCC2)[C@@H]1CCCO	-14%	16µM*	5	-10%	15µM*
COc1ccc(-c2csc3ncnc(Nc4ccc(OC)cc4OC)c23)cc1	nt	?	nt	nt	4.1µM*
O=C(CN1CCN(c2ccccc2)CC1)Nc1ccc2c(c1)OCCO2	1%	4%	0	14%	-5%
CC(=O)N1c2ccccc2Oc2cc3ccccc3cc21	-7%	-7%	4	-8%	7%
CN(CC(=O)Nc1ccc(N2CCOCC2)cc1)C(=O)CCc1cc(C(C)(C)C)c(O)c(C(C)(C)C)c1	-19%	16µM*	-1	-17%	?
CCCCN1C(=S)SC(C)(C)C1/[N+]([O-])=C/c1ccc(S(=O)(=O)NC)cc1 (configuration not stated)	11%	2%	-19	-2%	4%
COc1ccc(-c2cc(=O)oc3cc(OCC(=O)Nc4ccccn4)ccc23)cc1	5%	?	-4	-1%	16µM*
CCOC(=O)c1ccc(N2C(=O)Cc3ccccc3C2=O)cc1	9%	?	-11	17%	?
CCc1cc2c(=O)c(-c3nc4ccccc4n3C)coc2c(CN2CCCC(C)C2)c1O (configuration not stated)	-5%	9.2µM*	-1	-2%	?
Cc1ccc(OC(C)C(=O)Nc2ccc(Cl)cn2)c([N+](=O)[O-])n1 (configuration not stated)	4%	-14%	0	6%	2%
COC(=O)c1ccc(CNc2ccc(C(C)=O)cc2)cc1	-7%	15µM*	0	0%	?
COc1ccc(C(CC(=O)Nc2ncccc2C)N2Cc3ccccc3C2=O)cc1 (configuration not stated)	0%	-19%	-8	8%	-19%
C[C@H]1CCC(=O)N([C@H](CSc2ccc(Br)cc2)Cc2ccccc2)CC1	7%	29µM*	?	7%	18µM*
CCN1CCN(C(c2cccs2)C(C)NC(=S)Nc2cccc(C)c2C)CC1 (configuration not stated)	9%	?	?	13%	?
CC1CN(S(=O)(=O)c2cc(C(=O)NCCC3=CCCCC3)ccc2Cl)CC(C)O1 (configuration not stated)	-17%	15µM*	31	?	18µM*
COc1ccc(Oc2nnnn2-c2ccccc2)cc1	3%	-4%	-20	?	9%
CCOC(=O)C1=CC[C@@H](c2ccccc2)N(S(=O)(=O)c2ccc(C)cc2)[C@@H]1C#N	?	?	?	-13%	?
Cc1ccc2c(c1)C(=O)N1[C@H]3c4cc(Cl)ccc4OC[C@@H]3[C@H](c3ccccc3)[C@]1(C)C(=O)N2	?	16µM*	-29	-26%	?
SMILES	HT1080 IDH1KD tx	DT40 TDP1 no CPT	IL-1B inflam inh	HT1080NT lethal	TDP1 cell CPT
CCCCSc1nc2sc3c(c2c(=O)n1-c1ccc(OC)cc1)CCN(C)C3	-26%	?	-8	-29%	?
COc1ccc(C2=NN(C(=O)CCC(=O)O)C(c3ccccc3)C2)cc1 (configuration not stated)	-1%	15%	12	8%	-4%
OCCCn1c(C2CCCN2c2nc(-c3ccc(F)cc3)cs2)nc2cc(Cl)c(N3CCCCC3)cc21 (configuration not stated)	0%	21µM*	15	1%	?
O=C(Cc1ccc(S(=O)(=O)N2CCOCC2)s1)NCCc1ccc(F)cc1	-1%	-29%	5	1%	-4%
COc1cccc(-n2ccn(CC(=O)Nc3ccccc3F)c(=O)c2=O)c1	nt	-21%	nt	nt	?
OCCN1CCN(Cc2ccc3c(c2)CN(Cc2cc4ccccc4o2)CCO3)CC1	nt	-21%	nt	nt	1%[9.04 µM]
O=C(NC12CC3CC(CC(C3)C1)C2)c1ccc(-c2ccc(Br)cc2)o1	?	16µM*	?	-7%	23µM*
Cc1ccc(OCCNC(=O)c2cccc(S(=O)(=O)N3CCN(C)CC3)c2)cc1	0%	?	-7	-4%	2%
CCOCC(=O)Nc1ccc(-c2cn3c(C)csc3n2)cc1	nt	?	nt	nt	-15%
CCN(CC)CCNc1ccc(CO)c2oc3cc(Cl)ccc3c(=O)c12	-18%	10µM*	-29	?	23µM*
CC(C)c1nc(-c2ccccc2)c(-c2ccccc2)[nH]1	-19%	21µM*	-21	-16%	?
C=CCOc1ccc(C(c2c(C(=O)O)[nH]c3ccccc23)c2c(C(=O)O)[nH]c3ccccc23)cc1	0%	-8%	39	-6%	12%
COc1ccc([C@H]2CC(=O)C=C(c3ccccc3)C2)cc1OC	-2%	?	?	0%	?
CNC(=O)Cn1nc(-c2ccc(C)c(S(=O)(=O)N(C)C)c2)c2ccccc2c1=O	5%	1%	55	2%	1%
Cc1c(Cl)cccc1-n1ncc(C(=O)NCCN2CCN(C)CC2)c1C1CCN(C(=O)OC(C)(C)C)CC1	nt	26µM*	nt	nt	?
CCCCNC(=O)C1(NC(=O)Nc2ccc(C)cc2)CCCCC1	?	?	-2	4%	7.3µM*
Oc1ccc(Cl)cc1/C=N/c1nccs1	?	11µM*	13	-7%	13µM*
COc1ccc(NC(=O)c2cnc3ccccn3c2=O)c(OC)c1	7%	-9%	-17	8%	2%
CCN(CC)S(=O)(=O)c1ccc(-c2csc(C)n2)s1	-5%	-20%	-4	6%	-10%
COc1ccc(C2CC=C(C(C)=O)CN2S(=O)(=O)c2ccccc2)cc1 (configuration not stated)	-5%	21µM*	-13	3%	?

Source: PubChem (National Center for Advancing Translational Sciences (NCATS))
